Laboratory results from PubChem BioAssay (Tox21).
Several values for one entry are separate records, joined by “and”; a condition that tells them apart may be missing. Identical values can stand only once. Records with an inconclusive call do not appear. More than one record can exist for a structure, and the calls need not agree. Activity calls are given as the source filed them. Calls come from the whole dose curve; as a rule, active = well fitted curve in the direction sought with a large enough effect in the repeat runs; inconclusive = weak or mixed curves; inactive = no such curve, though single readings can be large; an effect the other way counts as inactive or inconclusive.

How the values were obtained:
[1] = A CellTox Green Cytotoxicity Assay to monitor cytotoxicity in HepG2 cells - 32 hour (AID 1224883); note: nearly all actives have a fitted effect of over 50% in size
In short: (§1)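 Real-time, homogeneous cytotoxicity readout: dead-cell DNA staining by CellTox Green in HepG2 monolayers, fluorescence measured at timed intervals up to 40 h of continuous compound exposure.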

[2] = A CellTox Green Cytotoxicity Assay to monitor cytotoxicity in HEK293 cells - 8 hour (AID 1224884); note: nearly all actives have a fitted effect of over 35% in size
In short: (§2)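 Cytotoxicity was tracked continuously in HEK293 cells by a DNA-binding dye excluded from viable cells. Compounds were transferred in DMSO 5 h after seeding; fluorescence was recorded at intervals up to 40 h.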

[3] = qHTS RealTime-Glo MT Cell Viability Assay in HepG2 cells - 16 hour (AID 1224885); note: nearly all actives have a fitted effect of over 50% in size
In short: (§3)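 Cell number in HepG2 cultures estimated from NanoLuc luminescence generated by metabolic reduction of a prosubstrate by living cells. The homogeneous, nonlytic format allowed repeated reads at 0, 8, 16, 24, 32 and 40 h of compound exposure.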

[4] = qHTS RealTime-Glo MT Cell Viability Assay in HEK293 cells - 24 hour (AID 1224886); note: nearly all actives have a fitted effect of over 50% in size
In short: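 Homogeneous bioluminescent viability format in HEK293 cells (600 cells/well). Following 5 h at 37 C/5% CO2, 23 nL compound was pintooled; the signal was measured repeatedly during 40 h incubation.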

[5] = qHTS RealTime-Glo MT Cell Viability Assay in HEK293 cells - 8 hour (AID 1224887); note: nearly all actives have a fitted effect of over 50% in size
In short: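 Nonlytic bioluminescent viability monitoring. HEK293 at 600 cells/well with reagent; 5 h settle; compound transfer by pintool; plates held at 37 C and read at set time points.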

[6] = A CellTox Green Cytotoxicity Assay to monitor cytotoxicity in HEK293 cells - 16 hour (AID 1224888); note: nearly all actives have a fitted effect of over 35% in size
In short: as §2

[7] = qHTS RealTime-Glo MT Cell Viability Assay in HepG2 cells - 0 hour (AID 1224889); note: nearly all actives have a fitted effect of over 50% in size
In short: as §3

[8] = A CellTox Green Cytotoxicity Assay to monitor cytotoxicity in HepG2 cells - 8 hour (AID 1224890); note: nearly all actives have a fitted effect of over 45% in size
In short: as §1

[9] = qHTS assay to identify small molecule antagonists of the estrogen receptor alpha (ER-alpha) signaling pathway using the BG1 cell line in the presence of 0.1 nM 17-beta-estradiol - cell viability counter screen (AID 1259241); note: nearly all actives have a fitted effect of over 40% in size
In short: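 The cell line endogenously expresses full-length ER-alpha and carries four EREs driving luciferase. Cells are cultured 5 days hormone-free, treated 22 hr with compounds and 0.1 nM estradiol, then viability is read by fluorescence.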

Measured: Potency
Potency is the fitted concentration of half-maximal effect.

NC(=O)CCl
inactive: [1] | [2] | [3] | [4] | [5] | [6] | [7] | [8] | [9]

C[C@]12CC[C@@H]3c4ccc(OC(=O)N(CCCl)CCCl)cc4CC[C@H]3[C@@H]1CC[C@@H]2O
inactive: [1] | [3] | [4] | [5] | [6] | [7] | [8] | [9]

CC(C)(C)C(O)C(Oc1ccc(-c2ccccc2)cc1)n1cncn1 (configuration not stated)
inactive: [3] | [6] | [7] | [8] | [9]
active: [4] 43.6 µM

CC1(C)C(/C=C(\Cl)C(F)(F)F)C1C(=O)OC(C#N)c1cccc(Oc2ccccc2)c1 (configuration not stated)
inactive: [1] | [2] | [3] | [6] | [7] | [8] | [9]

CCCSP(=O)(OCC)SCCC
inactive: [1] | [2] | [3] | [4] | [5] | [6] | [8] | [9]

ClC1=C(Cl)C2(Cl)C3C(Cl)C=CC3C1(Cl)C2(Cl)Cl (configuration not stated)
active: [1] 54.9 µM | [2] 55.2 µM and 49 µM | [4] 43.8 µM and 49 µM | [5] 43.8 µM and 43.6 µM
inactive: [7]

CCCCCCCCCBr
inactive: [1] | [2] | [3] | [4] | [5] | [7] | [8]

Cl/C=C\CCl
inactive: [1] | [2] | [3] | [4] | [7] | [8] | [9]

Clc1ccc(CCC(Cn2ccnc2)Sc2c(Cl)cccc2Cl)cc1 (configuration not stated)
inactive: [2] | [6] | [7]

CC(C)[C@H](C(=O)O[C@H](C#N)c1cccc(Oc2ccccc2)c1)c1ccc(Cl)cc1
inactive: [1] | [2] | [3] | [6] | [7] | [8] | [9]

CN(C)C(=S)S
inactive: [2] | [6] | [7] | [8]
active: [1] 17.7 µM and 5.45 µM and 11 µM | [4] 11.2 µM and 1.73 µM and 11 µM | [9] 43.3 µM

O=c1ssc(Cl)c1Cl
active: [1] 19.5 µM | [3] 21.9 µM | [4] 15.5 µM | [5] 17.4 µM | [6] 38.9 µM | [7] 43.6 µM | [8] 24.5 µM
inactive: [9]

Oc1ccc(C(c2ccc(O)cc2)(C(F)(F)F)C(F)(F)F)cc1
active: [1] 54.7 µM and 54.9 µM | [4] 43.4 µM
inactive: [2] | [3] | [6] | [7] | [8] | [9]

O=C(O)COc1nc(Cl)c(Cl)cc1Cl
inactive: [3] | [4] | [5] | [7] | [9]

N#Cc1c(-c2ccc(Cl)cc2)[nH]c(C(F)(F)F)c1Br
inactive: [2] | [6] | [9]
active: [4] 1.1 µM

Clc1ccc(Oc2ccccc2)cc1
inactive: [1] | [3] | [5] | [6] | [7] | [8] | [9]

CCCCCCCCc1ccc(O)cc1
active: [1] 42.7 µM | [2] 43.9 µM | [4] 4.93 µM | [5] 6.76 µM | [8] 17.5 µM
inactive: [7]

O=C(CCl)Nc1ccccc1
active: [4] 43.6 µM
inactive: [1] | [2] | [3] | [6] | [7] | [8]

COc1cc(N)c(Cl)cc1C(=O)NC1CN2CCC1CC2 (configuration not stated)
inactive: [1] | [2] | [3] | [4] | [5] | [6] | [7] | [8] | [9]

O=[N+]([O-])c1ccc2ccc3cccc4ccc1c2c34
inactive: [1] | [3] | [4] | [5] | [7] | [8]

O=C(CCCN1CCC2(CC1)C(=O)NCN2c1ccccc1)c1ccc(F)cc1
active: [4] 10.7 µM | [5] 16.9 µM
inactive: [1] | [3] | [6] | [7] | [8]

Clc1ccc(C(c2ccccc2Cl)C(Cl)(Cl)Cl)cc1 (configuration not stated)
inactive: [1] | [3] | [6] | [7] | [8] | [9]
49.3 µM (active) and inactive: [4] | [5]

CN(C)c1ccc(N=Nc2ccccc2)cc1
inactive: [1] | [3] | [7] | [8]

C=CCC1=C(C)C(OC(=O)C2C(C=C(C)C)C2(C)C)CC1=O (configuration not stated)
active: [2] 51.9 µM | [4] 23.2 µM | [5] 23.2 µM
inactive: [7]

CC(C)(C)c1ccc(CSc2cnn(C(C)(C)C)c(=O)c2Cl)cc1
inactive: [2] | [7]
active: [4] 0.0389 µM | [5] 7.76 µM

CCOP(=S)(OCC)SCS(=O)(=O)CC
inactive: [1] | [2] | [3] | [6] | [7] | [9]

CC(C)OC(=S)S
inactive: [2] | [3] | [6] | [7] | [8] | [9]

CC(Cl)CN(C)C (configuration not stated)
inactive: [1] | [3] | [7] | [8] | [9]

CCOP(=S)(OCC)SCCS(=O)(=O)CC
inactive: [1] | [2] | [3] | [4] | [5] | [6] | [9]

CCOP(=O)(NC(C)C)Oc1ccc(SC)c(C)c1 (configuration not stated)
inactive: [2] | [3] | [7] | [8] | [9]

O=C1C=CC(=O)c2ccccc21
active: [1] 12.3 µM | [3] 19.5 µM | [4] 5.49 µM | [5] 6.16 µM | [8] 15.5 µM | [9] 19.3 µM
inactive: [6]
